Laboratory results published in PubChem BioAssay AID2235 (The Scripps Research Institute Molecular Screening Center, 2010).
Screen size: about 320,000 compounds; about 2,800 (0.88%) were called active.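 How the source made its calls: active means inhibition above the mean inhibition of all tested compounds plus 3 SD, computed separately for each screening campaign (cut at about 15% in these data); inactive means the rest.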 Many of the other results were omitted from the sample, so actives are more common in it than they were.

These compounds were tested against Serine/threonine-protein phosphatase PP1-alpha catalytic subunit (Homo sapiens) (UniProt P62136) (assay: PP1-alpha phosphatase inhibitors, primary screen, counter-screen for PP5 inhibitor project, biochemical, fluorescence, OMFP substrate, single point (AID 2235)). Details: purified PP1alpha, at 6.7 µM, hits give high values.
Sequence of Serine/threonine-protein phosphatase PP1-alpha catalytic subunit (Homo sapiens) (P62136 whole entry, looked up): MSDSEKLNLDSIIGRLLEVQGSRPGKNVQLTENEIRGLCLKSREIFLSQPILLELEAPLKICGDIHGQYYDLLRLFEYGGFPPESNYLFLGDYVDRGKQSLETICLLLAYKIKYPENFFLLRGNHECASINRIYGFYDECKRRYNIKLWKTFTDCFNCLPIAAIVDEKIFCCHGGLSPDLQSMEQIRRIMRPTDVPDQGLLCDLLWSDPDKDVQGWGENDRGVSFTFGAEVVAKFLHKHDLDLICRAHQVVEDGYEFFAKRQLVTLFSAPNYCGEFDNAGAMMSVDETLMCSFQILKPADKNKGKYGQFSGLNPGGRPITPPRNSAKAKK

Row | SMILES | inhibition
1 | CCOC(=O)c1c(Cc2ccc(Cl)cc2)c[nH]c1C | 0.15% (inactive)
2 | Cc1cc(C)c(S(=O)(=O)NCCCN2CCOCC2)cc1Br | -3.53% (inactive)
3 | Cc1ccc(OCC(=O)N2CCN(S(=O)(=O)c3ccc(Cl)s3)CC2)cc1C | 2.28% (inactive)
4 | O=C(Nc1nnc(-c2ccco2)o1)c1ccc(S(=O)(=O)N2CCOCC2)cc1 | 1.14% (inactive)
5 | C/C(=N/NC(=O)CCc1ccccc1)c1ccco1 | -1.45% (inactive)
6 | Oc1ccc(C2Nc3cccc4cccc(c34)N2)cc1 | 30.9% (active)
7 | Cc1ccc(NC(=O)CSc2nnc(-c3cnccn3)n2Cc2ccco2)cc1C | 1.95% (inactive)
8 | COc1ccc(/C=C/C(=O)OCC(=O)NCc2cccs2)cc1OC | -2.5% (inactive)
9 | Cc1cccc(NC(=O)c2ccc(S(=O)(=O)N(C)CC3CCCO3)cc2)c1C (centres undefined) | 0.75% (inactive)
10 | O=C(c1cc(C(=O)N2CCN(c3ccc(F)cc3)CC2)cc([N+](=O)[O-])c1)N1CCN(c2ccc(F)cc2)CC1 | 1.38% (inactive)
11 | Cc1cc(C)nc(Nc2n[nH]c(-c3ccccc3N)n2)n1 | 0.04% (inactive)
12 | CCn1c(SCC(=O)Nc2ccc(Br)cc2)nc2sc3c(c2c1=O)CCN(C)C3 | 3.91% (inactive)
13 | O=C(CSc1nnc(C2CC2)n1Cc1ccccc1)Nc1cccnc1Cl | 18% (active)
14 | CC(C)n1ncc2c(C(=O)Nc3ccc(CC#N)cc3)cc(C3CC3)nc21 | 0.77% (inactive)
15 | Cc1ccc(NC(=O)NC(=O)N(C2CCCCC2)S(=O)(=O)c2ccccc2)cc1 | 0.85% (inactive)
16 | O=S(=O)(c1cccc(-c2cn3ccccc3n2)c1)N1CCCC1 | -0.43% (inactive)
17 | CC(C)(C)OC(=O)N1CCC(NC(=O)c2[nH]cnc2C(=O)N[C@@H](Cc2ccccc2)C(=O)OCc2ccccc2)CC1 | 5.67% (inactive)
18 | COCCCn1c(SCC(=O)Nc2oc(C)c3c(C)n[nH]c(=O)c23)nc2sc3c(c2c1=O)CCC3 | -2.04% (inactive)
19 | CN(C)CCNC(=O)c1[nH]nc2c1CCc1ccccc1-2 | -1.2% (inactive)
20 | CC(=O)c1ccc(N2C(=NC(=O)C(C)C)SC3CS(=O)(=O)CC32)cc1 (centres undefined) | -3.39% (inactive)
21 | CCOc1ccc(NC(=O)CN(C)CC(=O)NC(C)c2ccccc2)cc1OCC (centres undefined) | -1.29% (inactive)
22 | N=c1n(Cc2ccc(Cl)cc2)c2ccccc2n1CC(O)c1ccco1 (centres undefined) | 21.9% (active)
23 | Cc1ccc(NC(=O)N2CCC(c3nc4c(nnn4Cc4c(F)cccc4Cl)c(=O)[nH]3)CC2)cc1 | 4.5% (inactive)

Row | SMILES | inhibition
24 | O=C(Nc1ccc(S(=O)(=O)Nc2nccs2)cc1)c1cc(=O)[nH]c2ccccc12 | 0.73% (inactive)
25 | O=C1CC(c2c(F)cccc2Cl)C(n2cncn2)C(O)=C1C1NCCc2ccccc21 (centres undefined) | 3.05% (inactive)
26 | CCOC(=O)Cc1cc(=O)[nH]c(=O)[nH]1 | -3.59% (inactive)
27 | CN1OC(COC(=O)c2ccc(Cl)cc2)CC1c1ccccc1 (centres undefined) | 1.23% (inactive)
28 | Cc1c(CC(=O)N2CCN(C(=O)C3COc4ccccc4O3)CC2)c(=O)oc2c(O)c(O)ccc12 (centres undefined) | 3.96% (inactive)
29 | Cn1cnc(C(F)(F)F)c1-c1ccc([N+](=O)[O-])cc1 | -0.23% (inactive)
30 | CC(=O)N1CCCc2cc(S(=O)(=O)N3CCCC(C(=O)N4CCN(c5cccc(Cl)c5)CC4)C3)ccc21 (centres undefined) | -0.49% (inactive)
31 | COc1ccc2nc(NC(=O)c3ccc(Br)s3)sc2c1 | 3.31% (inactive)
32 | NS(=O)(=O)c1cccc(NC(=O)CN2CCCc3ccccc32)c1 | -0.85% (inactive)
33 | C=CCn1c(=NC(=O)c2ccc(S(=O)(=O)N3CCCC3)cc2)sc2cc(NC(C)=O)ccc21 | 21.1% (active)
34 | C#CCOCCOCCOCCNc1nc(N2CCN(C(=O)CCCCCCCCCCNC(=O)[C@H](CCCCN)n3cc(C)nn3)CC2)nc(N2CCN(C(=O)CCCCCCCCCCNC(=O)[C@H](CO)n3cc(CCCSC)nn3)CC2)n1 | 64.8% (active)
35 | C#CCOCCOCCOCCNc1nc(N2CCN(C(=O)[C@H](C(C)C)n3cc(CCO)nn3)CC2)nc(N2CCN(C(=O)[C@H]([C@@H](C)CC)n3cc(CCCN=C(N)N)nn3)CC2)n1 | 0.22% (inactive)
36 | CON(C)S(=O)(=O)c1ccc2c(c1)NC(=O)C1CCCN21 (centres undefined) | 5.21% (inactive)
37 | CCN(c1ccccc1)S(=O)(=O)c1ccc(C(=O)Nc2nccs2)cc1 | 1.49% (inactive)
38 | CC(=O)c1ccc(N2CCN(S(=O)(=O)c3ccc4c(c3)CC(=O)N4C)CC2)cc1 | 20.6% (active)
39 | C[C@H](NC(=O)[C@@H]1Cc2ccccc2CN1C(=O)OC(C)(C)C)C(=O)NC1CCCC1 | -1.9% (inactive)
40 | COc1ccc(NC(=S)SC)cc1OC | -7.31% (inactive)
41 | COc1cc(C(C)=O)ccc1OC(C)C(=O)Nc1ccc(S(=O)(=O)N2CCCC2)cc1 (centres undefined) | -2.63% (inactive)
42 | CCOc1ccc(C)cc1S(=O)(=O)NC1CCCCCC1 | 0.47% (inactive)
43 | Cc1cc(S(=O)(=O)NC2CCCC2)ccc1-n1cnnn1 | 3.65% (inactive)
44 | O=C(OCC1O[C@@H](OC(=O)c2cc(O)c(O)c(O)c2)[C@@H](OC(=O)c2cc(O)c(O)c(O)c2)[C@@H](OC(=O)c2cc(O)c(O)c(O)c2)[C@@H]1OC(=O)c1cc(O)c(O)c(O)c1)c1cc(O)c(O)c(O)c1 (some centres undefined) | 82.4% (active)
45 | OCCCN1c2ccccc2Nc2nnc(-c3ccccc3)cc21 | 21.4% (active)
46 | Cc1nc(/N=C(\N)NC(=O)NC2CCCCC2)nc2ccccc12 | 18.6% (active)

Row | SMILES | inhibition
47 | COc1ccc(/C=N/NC(=O)CNC(=O)c2ccc(S(=O)(=O)N3CCCC3)cc2)c(OC)c1 | 0.14% (inactive)
48 | COCCN(CCOC)S(=O)(=O)c1ccc(C(=O)Nc2nc3c(s2)CCc2ccccc2-3)cc1 | 22.6% (active)
49 | O=C(N/N=C/C=C/c1ccco1)c1cccs1 | -2.08% (inactive)
50 | O=C1/C(=C/c2cccs2)CCC1C1CCCC1 (centres undefined) | -2.41% (inactive)
51 | CS(=O)(=O)N(Cc1nc2sc3c(c2c(=O)[nH]1)CCCC3)C1CCCCC1 | 1.31% (inactive)
52 | Cc1cc(C)nc(N/N=C/c2c(CO)cnc(C)c2O)n1 | 1.96% (inactive)
53 | O=C(CSc1ccccc1F)NC1CCS(=O)(=O)C1 (centres undefined) | -3.59% (inactive)
54 | Cc1ccc(Cn2nnc3c(=O)[nH]c(C4CCN(S(=O)(=O)/C=C/c5ccccc5)CC4)nc32)cc1 | 20.9% (active)
55 | COc1cc(OC)c(/C=N/NC(=O)c2ccc([N+](=O)[O-])cc2)cc1Br | -0.65% (inactive)
56 | CCC(C)(C)NC(=O)C(c1ccc(O)cc1)N(C(=O)Cn1nnc2ccccc21)c1ccc(NC(C)=O)cc1 (centres undefined) | 4.46% (inactive)
57 | COc1ccc(C(=O)NC2(C(F)(F)F)NC(=O)N(CCCc3ccccc3)C2=O)c(OC)c1OC (centres undefined) | 1.31% (inactive)
58 | C/C(CC(O)(/C=N/O)c1ccccc1)=N\O (centres undefined) | 31.4% (active)
59 | Cc1ccc(N2NC(=O)/C(=C/C=C/c3ccco3)C2=O)cc1C | 1.04% (inactive)
60 | COc1cc(/C=C/C(=O)OCC(=O)NC(=O)NCc2ccccc2)ccc1OCC#N | -4.2% (inactive)
61 | Fc1cccc(Cl)c1COc1ccc(-c2nnco2)cc1 | 0.3% (inactive)
62 | N#Cc1c(-c2ccccc2)nc(SCc2ccc([N+](=O)[O-])cc2)[nH]c1=O | 9.45% (inactive)
63 | COc1ccc(CNC(=O)C(c2ccc(O)cc2)N(Cc2ccco2)C(=O)c2snc(C(N)=O)c2N)cc1 (centres undefined) | 4.97% (inactive)
64 | CCOc1cc(N2CCOCC2)c(OCC)cc1NC(=O)COc1cccc2cccnc12 | 2.8% (inactive)
65 | COc1cccc(N2CCN(c3ccc4nnc(CCC(=O)N5CCN(C)CC5)n4n3)CC2)c1 | -3.98% (inactive)
66 | CC1=NN(c2ccccc2)C(=O)C1C(=O)c1ccc([N+](=O)[O-])cc1 (centres undefined) | -1.75% (inactive)
67 | COc1cc(C2C(C(=O)c3ccco3)=C(O)C(=O)N2c2cc(C)on2)ccc1OCc1ccccc1 (centres undefined) | 13.9% (inactive)
68 | CC(Sc1nnnn1C)C(=O)NC(=O)NC1CCCCC1 (centres undefined) | 10.8% (inactive)
69 | OCCNc1nc(Nc2ccc(Cl)c(Cl)c2)nc2ccccc12 | 23.4% (active)

Row | SMILES | inhibition
70 | Cc1nc2cccnc2nc1C | 2.22% (inactive)
71 | CC(C)c1cc(C(N)=O)c(NC(=O)c2cccc(COc3ccc(Br)cc3)c2)s1 | 6.73% (inactive)
72 | CCOC(=O)N1CCN(C(c2cccnc2)c2ccc3cccnc3c2O)CC1 (centres undefined) | 3.71% (inactive)
73 | CC(=O)Nc1ccc(S(=O)(=O)N2CCC(NC(=O)c3ccccc3)CC2)cc1 | 0.38% (inactive)
74 | COc1ccc(NC(=O)CN(C)C(=O)c2cc(C3CC3)nn2-c2ccccc2)cc1 | -0.28% (inactive)
75 | CN(C)[C@@H]1C(=O)C(C(N)=O)=C(O)[C@@]2(O)C(=O)C3=C(O)c4c(O)ccc(Cl)c4[C@@H](O)[C@H]3C[C@@H]12 | 5.56% (inactive)
76 | Clc1ccccc1CSc1nnc(-c2ccco2)c(-c2ccco2)n1 | 24.6% (active)
77 | CCCNC(=O)c1ccc(N2CCC3(CC2)CC(c2ccc(Cl)cc2)=NO3)c([N+](=O)[O-])c1 | -4.68% (inactive)
78 | CCNC(=O)NC(=O)C(C)OC(=O)c1cc(S(=O)(=O)N2CCCCCC2)ccc1OC (centres undefined) | 1.67% (inactive)
79 | C=CCOc1ccc(/C=C2\SC(=S)N(CCC(=O)O)C2=O)cc1 | 6.24% (inactive)
80 | CC(=O)Nc1ccc(NC(=O)CSc2nnc(C3CC3)n2-c2ccccc2)cc1 | -2.45% (inactive)
81 | Cc1ccc(C)c(Cn2cnc3c(oc4ccccc43)c2=O)c1 | 1.24% (inactive)
82 | CC1(C)O[C@@H]2[C@H](O1)[C@@H](CO)O[C@H]2n1c(N2CCCCC2)nc2c(N)ncnc21 | -3.13% (inactive)
83 | O=C(c1ccccc1)N1N=C(c2ccccc2O)CC1c1ccc(Br)cc1 (centres undefined) | 6.46% (inactive)
84 | COc1ccc(NC(=O)c2cn(-c3ccccc3)nc2SC)cc1 | 0.29% (inactive)
85 | CN(C(=O)CN(CCO)CC(=O)N(C)C(C)(C)Cc1ccccc1)C(C)(C)Cc1ccccc1 | 21.1% (active)
86 | Cc1ccc(OCC(=O)Nc2ccc(-c3nc4ncccc4o3)cc2)cc1 | 0.81% (inactive)
87 | COc1cc(NC(=O)COC(=O)c2cnc(C)cn2)c(C)cc1[N+](=O)[O-] | -3.47% (inactive)
88 | Cc1noc(/C=C/c2ccco2)c1S(=O)(=O)N1CCC(C(=O)Nc2ccc(Cl)cn2)CC1 | 0.73% (inactive)
89 | CCCc1ccc(OCC(=O)NNC(=S)NC(=O)c2ccco2)cc1 | 18.6% (active)
